We go through 40 molecules from PubChem BioAssay (Tox21).

Records with an inconclusive call do not appear. Where a call stands in place of a potency, no number is given. Active and inactive are the calls of the source. The call rests on the fitted dose curve.
Potency means the concentration at half of the fitted maximal effect.

Chain of 5-hydroxytryptamine receptor 2A (Homo sapiens) (P28223 whole entry, looked up): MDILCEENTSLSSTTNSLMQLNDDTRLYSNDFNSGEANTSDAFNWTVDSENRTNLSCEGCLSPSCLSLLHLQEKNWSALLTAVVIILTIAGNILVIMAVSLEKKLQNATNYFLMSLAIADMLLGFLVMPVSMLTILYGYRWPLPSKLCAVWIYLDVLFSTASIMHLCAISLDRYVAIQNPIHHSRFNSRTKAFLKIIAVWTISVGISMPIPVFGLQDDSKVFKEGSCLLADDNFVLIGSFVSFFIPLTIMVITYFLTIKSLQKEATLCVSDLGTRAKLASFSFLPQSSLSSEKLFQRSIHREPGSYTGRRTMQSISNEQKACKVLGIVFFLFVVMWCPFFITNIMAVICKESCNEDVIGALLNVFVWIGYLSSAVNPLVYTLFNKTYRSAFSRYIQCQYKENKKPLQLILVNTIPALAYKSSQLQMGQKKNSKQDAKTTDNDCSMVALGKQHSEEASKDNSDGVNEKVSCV

For the assay, the target named is 5-hydroxytryptamine receptor 2A (Homo sapiens) (UniProt P28223). The assay can be described thus: 5-hydroxytryptamine receptor 2A (HTR2A) small molecule antagonists, cell-based qHTS assay (AID 1963586). Further: nearly all actives have a fitted effect of over 45% in size. As to conditions: HTR2A-CHO cells, DOI-induced calcium flux, fluorescence; series mostly up to 61.5 µM. The text has this:
National Center for Advancing Translational Sciences [NCATS]
Division of Preclinical Innovation [DPI]
U.S. Environmental Protection Agency [EPA]
National Institutes of Environmental Health Sciences [NIEHS]
National Toxicology Program [NTP]
U.S. Food and Drug Administration [FDA]
The HTR2A receptor is a subtype of the 5-HT2 receptor that belongs to the serotonin receptor family and is a G protein-coupled receptor (GPCR). The HTR2A-CHO cell line stably expressing human 5-hydroxytryptamine receptor 2A (HTR2A) can be used for screening antagonists of interactions between 5-HT2 and its ligands. The HTR2A-CHO calcium flux assay is a homogeneous fluorescence-based assay for detecting the intracellular calcium level using FDSS kinetic plate reader system.
Tox21 Assay Protocol Summary:
HTR2A-CHO cells were dispensed at 2000 cells/3uL/well in 1536-well black-clear bottom plates using a Multidrop Dispenser. After the assay plates were incubated at a 37 C/5% CO2 incubator for 18 h, 3 uL of Dye Loading Buffer was transferred to the assay plate by a Flying Reagent Dispenser. The assay plates were incubated at 37 C for 1h. For antagonist mode, 23 nL of compounds dissolved in DMSO, positive controls or DMSO only was transferred to the assay plate by a pin tool. After 5 min incubation at room temperature, 1.5 uL of 4-Iodo-2,5-dimethoxy-alpha-methylbenzeneethanamine hydrochloride (DOI) at 4nM was added to each well. The fluorescence intensity in the plates was measured using FDSS 7000EX kinetic plate reader for 3 min at 1 sec intervals.
A general note: Quantitative high-throughput screening tests each substance at several concentrations.
`C=C(C)C(=O)OCCC(C)OC(=O)C(=C)C` (stereo not given): the Potency result is “inactive”.

Take `CCCCC(O)/C=C(C)/C=C/C=C/C(=O)N1CCCC1=O` (stereo not given): the Potency entry was “inactive”.

As to `CC/C=C/CCO`, the Potency result was “inactive”. In the case of `CC1(C)Oc2ccc(C#N)cc2[C@@H](N2CCCC2=O)[C@@H]1O`, the Potency result is “inactive”.

Turning to `CCCCC1CCC(=O)O1` (stereo not given), the Potency entry was “inactive”.

With `CCCOC(C(=O)OC1CCN(C)CC1)(c1ccccc1)c1ccccc1`, the Potency result was “inactive”. Consider `CCCCC1CCC(O)CC1` (stereo not given), for which the Potency entry was “inactive”.

For the molecule `N=C(N=C(N)N)N1CCOCC1`, the Potency result is “inactive”. For the molecule `c1ccc(CNCc2ccccc2)cc1`, the Potency is 8.4 µM (active).

As to `CCSC(=O)N(CC(C)C)CC(C)C`, the Potency entry was “inactive”. Regarding `CC(C)C(=O)c1c(C(C)C)nn2ccccc12`, the Potency entry was “inactive”.

As to `Cc1ccc(S(=O)(=O)NC(=O)NC2CCCC2)cc1`, the Potency entry was “inactive”. Take `O=C1NC(=O)[C@@]2(CCOc3ccc(F)cc32)N1`: the Potency was 0.818 µM (active).

For `COc1ccc(N)c(C)c1`, the Potency result is “inactive”.

For the molecule `O=C(Cn1ccnc1[N+](=O)[O-])NCc1ccccc1`, the Potency result was “inactive”. `CC(CO)c1ccccc1` (stereo not given): the Potency result was “inactive”.

For `C=C1CC/C=C(\C)CC[C@@H]2[C@@H]1CC2(C)C`, the Potency entry is “inactive”.

For `CC(C)NC(=O)c1ccccc1N`, the Potency entry was “inactive”. For the molecule `CCCCCCCCCCCC(=O)N(C)CC(=O)O`, the Potency entry was “inactive”. On to `C=CCCC`, for which the Potency entry is “inactive”. As to `C=C(C)C(=O)OCCC(F)(F)C(F)(F)C(F)(F)C(F)(F)C(F)(F)C(F)(F)F`, the Potency result is “inactive”. For the molecule `O=c1[nH]c2cc(C(F)(F)F)c(N3CCOCC3)cc2n(CP(=O)(O)O)c1=O`, the Potency result is “inactive”. With `CO[Si](CCCNCCC[Si](OC)(OC)OC)(OC)OC`, the Potency result was “inactive”. In the case of `COc1ccc2cc(C=O)ccc2c1`, the Potency result was “inactive”. In the case of `CCOC(=O)CN1CCCC1=O` it was “inactive”; in that of `CS(=O)(=O)c1ccc(Cl)cc1`, “inactive”.

With `CCCCCCCCSCCO`, the Potency result was “inactive”.

As for `C=Cc1ccccn1`, the Potency result was “inactive”. `CC1COc2ccccc2N1C(=O)C(Cl)Cl` (stereo not given): the Potency result was “inactive”. As for `FC(F)(F)c1cccc(Cl)c1`, the Potency entry is “inactive”. As for `CCN1CCc2nc(N)oc2CC1`, the Potency entry is “inactive”. The entry for `O=C(O)Cc1ccc(CCNS(=O)(=O)c2ccc(Cl)cc2)cc1` is “inactive”; for `CCCCC(CC)COCCC#N` (stereo not given) it is “inactive”; for `C=CC(=O)OCCCCCC` it is “inactive”. Regarding `CC(N)CN` (stereo not given), the Potency result was “inactive”. As for `CCCCNc1ccccc1`, the Potency result is “inactive”. Turning to `O=Cc1ccc([N+](=O)[O-])cc1`, the Potency entry was “inactive”. `CCCCOC(O)CC` (stereo not given): the Potency entry was “inactive”. As for `CC1CCC(C(C)C)C(O)C1` (stereo not given), the Potency result was “inactive”. The entry for `Cc1cccc2c1ccc1ccccc12` is “inactive”.
